High-throughput results (PubChem BioAssay)
Only some compounds are listed: those with a hit (about 2% of all), similar ones and a draw of the others.
PME-1 inh – PME-1 (human) inhibition | Q9Y570 | recombinant PME-1, FP-Rh probe fluorescence polarization | inhibition, % at 5.9 µM | 320,000 tested, 0.53% active | AID 2130;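 active = inhibition above the campaign mean of all compounds plus 3 SD, cut at about 26% in these data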;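 note: competitive labeling of PME-1 active site by serine hydrolase directed probe; 0% = PME-1 with DMSO and 100% = wells lacking PME-1 enzyme; inhibitors block probe labeling so polarization falls and inhibition rises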
Fam108B counter – counter-screen for RBBP9 inhibitors: inhibitors of mouse Fam108B | recombinant Fam108B, FP-Rh probe fluorescence polarization | inhibition, % at 9.51 µM | 300,000 tested, 0.33% active | AID 1947;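 active = inhibition above the screen mean inhibition plus 3 SD, computed separately per campaign, cut at about 18% in these data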;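 note: inhibitors lower polarization as less probe binds the enzyme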
GSTO1 inh – blocks human GSTO1 in RBBP9 counter-screen; recombinant GSTO1, activity-based probe fluorescence polarization; inhibition, % at 5.96 µM; P78417; AID 1974; 300,000 tested, 1.1% active;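 active = inhibition above the campaign mean inhibition plus 3 SD, cut at about 35% in these data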;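 note: 0% = GSTO1-1 with DMSO and 100% = wells lacking GSTO1-1 enzyme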
Target sequence (P78417 whole entry, looked up): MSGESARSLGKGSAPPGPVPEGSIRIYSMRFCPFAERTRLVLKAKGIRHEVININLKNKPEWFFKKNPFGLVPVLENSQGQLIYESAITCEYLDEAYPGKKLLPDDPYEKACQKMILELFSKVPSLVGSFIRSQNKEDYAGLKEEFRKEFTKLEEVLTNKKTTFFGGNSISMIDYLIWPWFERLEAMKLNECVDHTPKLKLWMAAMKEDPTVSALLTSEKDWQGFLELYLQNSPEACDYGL
LYPLA2 inh – counter-screen for PME1 inhibitors: inhibitors of human LYPLA2; O95372; AID 2177; inhibition, % at 5.9 µM; recombinant LYPLA2, FP-Rh probe fluorescence polarization; 320,000 tested, 0.38% active;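 active = inhibition above the screen-wide mean plus 3 SD, limit set per campaign, cut at about 26% in these data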;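 note: 0% = LYPLA2 with DMSO and 100% = wells lacking LYPLA2 enzyme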
Target sequence (O95372 whole entry, looked up): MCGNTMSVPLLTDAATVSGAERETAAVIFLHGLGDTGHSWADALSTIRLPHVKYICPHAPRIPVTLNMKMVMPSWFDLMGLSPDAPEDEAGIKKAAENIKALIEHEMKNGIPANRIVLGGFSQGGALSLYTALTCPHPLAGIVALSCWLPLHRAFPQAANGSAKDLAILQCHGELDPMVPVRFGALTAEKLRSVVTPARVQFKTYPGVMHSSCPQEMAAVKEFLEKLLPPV
LYPLA1 counter – blocks human lysophospholipase 1, a PME1 counter-screen; O75608; recombinant LYPLA1, FP-Rh probe fluorescence polarization; inhibition, % at 5.9 µM; 320,000 tested, 0.16% active;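 active = inhibition above the mean of all tested compounds plus 3 SD, set per campaign, cut at about 14% in these data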;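 note: inhibitors block serine hydrolase probe labeling of LYPLA1 so polarization falls; 0% = enzyme with DMSO and 100% = wells lacking LYPLA1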
PREPL inhibitor – inhibits the human prolyl oligopeptidase-like enzyme. inhibition, % at 5.96 µM. Q4J6C6. recombinant PREPL, fluorescence polarization activity-based probe. 320,000 tested, 0.68% active; in the data active = inhibition above about 43%;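 note: 0% = enzyme with DMSO and 100% = wells lacking enzyme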
* marks the source's active call; other numbers are inactive results; · = no result shown.

SMILES | PME-1 inh | Fam108B counter | GSTO1 inh | LYPLA2 inh | LYPLA1 counter | PREPL inhibitor
S=C(NCCNC(=S)Nc1ccccc1)Nc1ccccc1 | 33* | 2 | 8 | 9 | 0 | 13
C=CCNC(=S)/C(=C(/[O-])c1ccccc1Br)[n+]1ccccc1 | -2 | 3 | 9 | -3 | -1 | 7
CCN(CC)c1ccc(/C=N/NC(=O)Cc2nnc(NC(=O)Nc3ccccc3)s2)cc1 | 37* | 47* | -11 | -14 | -25 | 20
CC(C)Oc1ccccc1C1NC(=O)CCC1[N+](=O)[O-] (centres undefined) | 6 | 2 | 6 | -4 | -2 | 7
CCOC(=O)c1c2c3c(cccc3n(C)c1=O)C(=O)c1ccccc1-2 | 28* | 11 | 15 | 13 | 10 | 24
Cn1c(-c2cccc([N+](=O)[O-])c2)cnc1NCc1cccc(F)c1 | 3 | 3 | 3 | 1 | -1 | 10
Cc1cccc(NC(=S)NCc2cccn2C)c1 | -3 | 5 | 37* | 0 | 1 | 13
CCN(CC)CCN1C(=O)C(=O)/C(=C(/O)c2ccc(OC(C)C)cc2)C1c1cccs1 (centres undefined) | -7 | -2 | 2 | -5 | 1 | -11
COc1ccc(C(c2c(C)n(C)n(-c3ccccc3)c2=O)c2c(C)n(C)n(-c3ccccc3)c2=O)cc1OC | 2 | 2 | -7 | -2 | -2 | 5
O=C1c2ccccc2C(=O)N1c1ccc(Cl)cc1 | 5 | -3 | -1 | 5 | 3 | 7
O=C(COC(=O)c1ccc([N+](=O)[O-])s1)NCc1ccccc1 | 9 | 10 | 42* | 16 | 4 | 0
COc1ccc(/C(C)=N/NC(=O)CNC(=O)/C=C\c2ccccc2OC)c(OC)c1 | 0 | 0 | 2 | -8 | -4 | 1
Cc1ccc2c(c1)sc(-c1ccc(N(C)C)cc1)[n+]2C | 6 | 6 | 3 | 5 | 1 | 23
Cc1ccc(O)c(C(=O)c2cc(C#N)c(=O)n(-c3nccs3)c2)c1 | 33* | 8 | 9 | -7 | -7 | 12
O=C(OCCc1cc2ccccc2c(=O)o1)c1ccc(C(F)(F)F)cc1 | -2 | · | · | -2 | -3 | -32
C=CCNC(=S)N1CCC(C(=O)c2ccc(Cl)cc2)CC1 | -4 | 1 | 1 | 3 | 1 | -12
CCOC(=O)c1c(C)[nH]c(C)c1C(=O)COC(=O)c1ccc(OC)c(OC)c1 | 2 | 0 | 35* | 1 | 0 | 2
CCCCN1C(=O)C(=O)N(CC(=O)c2ccc3c(c2)CCCC3)C1=O | 2 | · | · | 3 | 1 | 7
CCCOc1cc(N)ccc1C(=O)OCCN(CC)CC | 0 | -2 | 6 | 1 | 2 | 3
COc1ccccc1CNC(=O)COC(=O)c1cccc(S(=O)(=O)N2CCOCC2)c1 | 1 | 0 | 18 | -2 | 2 | -8
N=c1oc2cc(O)ccc2cc1C(=O)Nc1nc2ccccc2s1 | 30* | 15 | -3 | 0 | 2 | 14
NC(=O)C1CCN(c2c([N+](=O)[O-])cc(C(F)(F)F)cc2[N+](=O)[O-])CC1 | 2 | -1 | -8 | -1 | 3 | 1
COc1ccc(N2CCc3c(C)nc4c(OC)cc(OC)cc4c32)c(OC)c1 | -1 | -1 | 6 | 11 | 2 | 48*
CC(=O)OC1=C(O)C(=O)c2ccccc2C1=O | -3 | -1 | 59* | 3 | -1 | 6
Nn1c(SCc2cc([N+](=O)[O-])cc3c2OCOC3)nnc1-c1cccnc1 | -3 | -1 | 2 | -1 | 2 | 3
SMILES | PME-1 inh | Fam108B counter | GSTO1 inh | LYPLA2 inh | LYPLA1 counter | PREPL inhibitor
CC(C)(C)OC(=O)NCCCCC1=CC2=CC(=O)C(C)(OC(=O)c3ccco3)C(=O)C2=CO1 (centres undefined) | 2 | -1 | 41* | -8 | 2 | 25
CN1CCc2c(sc3c2C(=O)NC(c2cccc(OC(=O)c4cccs4)c2)N3)C1 (centres undefined) | -8 | -4 | 2 | -6 | -4 | 52*
COc1ccccc1N1CCN(C(=O)C2CCN(S(=O)(=O)c3ccc(C)cc3)CC2)CC1 | 41* | -1 | 6 | -2 | -1 | 9
CC1(C)Cc2c(c(N3CCCC3)nc3sc4c(N5CCN(CCO)CC5)ncnc4c23)CO1 | 2 | -3 | -11 | -5 | -1 | 48*
OCC#Cc1ncc(C(F)(F)F)cc1Cl | -3 | -2 | 83* | 0 | 2 | -14
COc1ccc(NC(=O)c2c[nH]n3c(=O)cc(C4CCN(C(=O)OC(C)(C)C)CC4)nc23)cc1Cl | 33* | 5 | -4 | -3 | 1 | 27
COc1ccccc1CNC(=O)COC(=O)c1ncc(Cl)c(Cl)c1Cl | 0 | -3 | -7 | 7 | 0 | -5
